Measured values from PubChem BioAssay.
Measured potencies and affinities stand elsewhere. Results filed as inconclusive are left out. The source made the active and inactive calls. Unless noted, the rule behind the calls is not given here.

Assays:
[1] = RMG-1 ovarian cancer cell viability loss – cherry-pick, dose response (AID 687029;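 active = signal drop whose fitted half-maximal concentration is at most twice the top valid dose, in every test run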;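 note: cells exposed to compound for 96 hours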)
[2] = IOSE-T80 viability loss, PAX8-independent line – cell-based, cherry-pick, selectivity assay for PAX8 inhibitor project, dose response (AID 687032;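 active = fitted half-maximal concentration for viability loss no higher than twice the top valid dose, in every repeat run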;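 note: cells exposed to compound for 96 h before reading; 0% = neutral control wells and -100% = 2 µM mitoxantrone kill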)
[3] = CMV-driven luciferase expression suppression in HEK293 – cell-based, luminescence, dry powder, counter-screen for Pax8 inhibitor project, dose response (AID 743020;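 active = signal-lowering compounds whose fitted half-maximal concentration is at or below twice the top tested dose in every run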;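 note: HEK293 cells stably expressing the CMV luciferase reporter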)
[4] = general cell-killing toxicity readout – plate reader, dry powder samples, cytotoxicity control for PAX8 inhibitor project, dose response (AID 743021)
[5] = IGROV1 cell killing – plate reader, dry powder samples, PAX8 inhibitor project, dose response (AID 743043);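 note: more negative means fewer viable cells or more cytotoxicity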
[6] = OVCAR-3 cell viability loss – plate reader, dry powder samples, PAX8 inhibitor project, dose response (AID 743044); conditions: max activity: at 35 µM, hits give low values unless noted
[7] = toxicity toward immortalized ovarian surface epithelium – cell-based, plate reader, dry powder samples, cytotoxicity control for PAX8 inhibitor project, dose response (AID 743045);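 note: 0% = neutral control median and -100% = positive control median; more negative values mean more cell killing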
[8] = A2780 cell killing – plate reader, dry powder samples, cytotoxicity control, dose response (AID 743046);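 note: 0% = neutral control wells and -100% = cytotoxic reference compound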
[9] = OVCAR8 cell viability loss – plate reader, dry powder samples, PAX8 project, dose response (AID 743197)

Measured: max activity

O=S(=O)(c1ccc(F)cc1)N1C[C@H]2[C@@H](c3ccccc31)[C@H](CO)N2Cc1ccccc1Cl
inactive: [1] | [2] | [3] | [4] | [5] | [6] 16.9% | [7] | [8] | [9]

C[C@H](CO)N1C[C@H](C)[C@@H](CN(C)CC2CCCCC2)Oc2ccc(NC(=O)Nc3ccc4c(c3)OCO4)cc2CC1=O
inactive: [1] | [2] | [3] | [4] | [5] | [6] 15.5% [at 1 µM, hits give low values] | [7] | [8] | [9]

C[C@@H]1CCCCO[C@H](CN(C)Cc2ccncc2)[C@H](C)CN([C@@H](C)CO)C(=O)c2cc(NC(=O)Nc3ccc(C(F)(F)F)cc3)ccc2O1
inactive: [1] | [2] | [3] | [4] | [5] | [6] -11.1% [at 0.26 µM, hits give low values] | [7] | [8] | [9]

C[C@@H]1CN([C@H](C)CO)C(=O)c2cc(NC(=O)Nc3ccc(F)cc3)ccc2O[C@@H](C)CCCCO[C@H]1CN(C)Cc1ccc(Cl)c(Cl)c1
inactive: [1] | [2] | [3] | [4] | [5] | [6] 26% | [7] | [8] | [9]

C[C@H](CO)N1C[C@H](C)[C@H](CN(C)C(=O)Nc2ccc(-c3cccs3)cc2)OCc2cnnn2CCCC1=O
inactive: [1] | [2] | [3] | [4] | [5] | [6] -11.7% | [7] | [8] | [9]

C[C@@H]1CN([C@H](C)CO)C(=O)Cc2cc(NS(=O)(=O)c3ccccc3)ccc2O[C@@H]1CN(C)S(=O)(=O)c1ccc(Cl)cc1
inactive: [1] | [2] | [3] | [4] | [5] | [6] 47.5% | [7] | [8] | [9]

C[C@H](O)C#Cc1ccc2c(c1)O[C@H](CN(C)Cc1ccc(-c3ccccc3)cc1)[C@@H](C)CN([C@H](C)CO)S2(=O)=O
inactive: [1] | [2] | [3] | [4] | [5] | [6] 15.2% [at 16 µM, hits give low values] | [7] | [8] | [9]

C[C@@H]1CN([C@H](C)CO)S(=O)(=O)c2ccc(C#Cc3ccncc3)cc2O[C@H]1CN(C)C(=O)Nc1ccc2c(c1)OCO2
inactive: [1] | [2] | [3] | [4] | [5] | [6] -26.8% [at 16 µM, hits give low values] | [7] | [8] | [9]

C[C@H]1CN([C@@H](C)CO)C(=O)Cc2cc(NC(=O)Nc3ccc(C(F)(F)F)cc3)ccc2O[C@H]1CN(C)C(=O)NC1CCCCC1
inactive: [1] | [2] | [3] | [4] | [5] | [6] 30.7% [at 1.1 µM, hits give low values] | [7] | [8] | [9]

O=C(C[C@H]1CC[C@@H]2[C@H](COC[C@@H](O)CN2Cc2ccc(F)cc2)O1)NCc1ccccc1Cl
inactive: [1] | [2] | [3] | [4] | [5] | [6] 64.7% | [7] | [8] | [9]

Cc1ccc(S(=O)(=O)N(C)C[C@@H]2Oc3cc(C#Cc4ccncc4)ccc3S(=O)(=O)N([C@@H](C)CO)C[C@H]2C)cc1
inactive: [1] | [2] | [3] | [4] | [5] | [6] -28.9% [at 16 µM, hits give low values] | [7] | [8] | [9]

C[C@@H]1CN([C@@H](C)CO)S(=O)(=O)c2ccc(C#Cc3ccc(F)cc3)cc2O[C@H]1CN(C)C(=O)NC1CCCCC1
inactive: [1] | [2] | [3] | [4] | [5] | [6] -9.84% | [7] | [8] | [9]

COc1ccc(S(=O)(=O)N2CCCCN3[C@H](C2)[C@H](c2ccc(C#CC(C)C)cc2)[C@@H]3CO)cc1
inactive: [1] | [2] | [3] | [4] | [5] | [6] -13.1% [at 8 µM, hits give low values] | [7] | [8] | [9]

COc1ccccc1-c1ccc2c(c1)[C@H]1[C@H](CCN1S(=O)(=O)c1ccccc1F)[C@H](CO)N2
inactive: [1] | [2] | [3] | [4] | [5] | [6] -17.4% | [7] | [8] | [9]

CNC[C@@H]1Oc2cc(C#CC3CCCCC3)ccc2S(=O)(=O)N([C@@H](C)CO)C[C@@H]1C
inactive: [1] | [2] | [3] | [4] | [5] | [6] 17.9% [at 0.26 µM, hits give low values] | [7] | [8] | [9]

Cc1ccc(S(=O)(=O)Nc2ccc3c(c2)C(=O)N([C@@H](C)CO)C[C@@H](C)[C@@H](CN(C)Cc2ccc(Cl)c(Cl)c2)OCCCC[C@@H](C)O3)cc1
inactive: [1] | [2] | [3] | [4] | [5] | [6] -8.95% | [7] | [8] | [9]

C[C@@H]1CCCCO[C@H](CN(C)Cc2ccc(C(F)(F)F)cc2)[C@@H](C)CN([C@@H](C)CO)C(=O)c2cc(NS(=O)(=O)c3cccs3)ccc2O1
inactive: [1] | [2] | [3] | [4] | [5] | [6] -7.27% [at 0.5 µM, hits give low values] | [7] | [8] | [9]

Cc1ccc(S(=O)(=O)N[C@@H]2C=C[C@@H](CC(=O)N3CCC(Cc4ccccc4)CC3)O[C@@H]2CO)cc1
inactive: [1] | [2] | [3] | [4] | [5] | [6] -14.5% [at 16 µM, hits give low values] | [7] | [8] | [9]

CC(C)CC#Cc1ccc2c(c1)O[C@H](CN(C)S(=O)(=O)c1ccc(F)cc1)[C@H](C)CN([C@@H](C)CO)S2(=O)=O
inactive: [1] | [2] | [3] | [4] | [5] | [6] -39.6% | [7] | [8] | [9]

C[C@H](CO)N1C[C@H](C)[C@@H](CN(C)Cc2ccc(Cl)c(Cl)c2)OCCCC[C@H](C)Oc2ccc(NC(=O)Nc3ccccc3)cc2C1=O
inactive: [1] | [2] | [3] | [4] | [5] | [6] -26.8% [at 0.26 µM, hits give low values] | [7] | [8] | [9]

Cc1ccc(S(=O)(=O)Nc2ccc3c(c2)C(=O)N([C@H](C)CO)C[C@H](C)[C@H](CN(C)C(=O)c2ccccc2)OCCCC[C@H](C)O3)cc1
inactive: [1] | [2] | [3] | [4] | [5] | [6] -23.6% | [7] | [8] | [9]

C[C@@H]1CCCCO[C@H](CN(C)Cc2ccc(Cl)c(Cl)c2)[C@@H](C)CN([C@@H](C)CO)C(=O)c2cc(NS(=O)(=O)c3ccc(Cl)cc3)ccc2O1
inactive: [1] | [2] | [3] | [4] | [5] | [6] -6.91% [at 4.2 µM, hits give low values] | [7] | [8] | [9]

C[C@@H]1CCCCO[C@H](CN(C)S(=O)(=O)c2ccc(Cl)cc2)[C@@H](C)CN([C@@H](C)CO)C(=O)c2cc(NC(=O)Nc3ccc(C(F)(F)F)cc3)ccc2O1
inactive: [1] | [2] | [3] | [4] | [5] | [6] 9.63% [at 2.1 µM, hits give low values] | [7] | [8] | [9]

C[C@@H]1CCCCO[C@H](CN(C)C(=O)Cc2ccccc2)[C@H](C)CN([C@@H](C)CO)C(=O)c2cc(NC(=O)Nc3ccc(C(F)(F)F)cc3)ccc2O1
inactive: [1] | [2] | [3] | [4] | [5] | [6] 13.6% | [7] | [8] | [9]

C[C@H]1CCCCO[C@@H](CN(C)C(=O)c2ccccc2)[C@@H](C)CN([C@@H](C)CO)C(=O)c2cc(NC(=O)Nc3ccc(C(F)(F)F)cc3)ccc2O1
inactive: [1] | [2] | [3] | [4] | [5] | [6] 13.2% [at 1.1 µM, hits give low values] | [7] | [8] | [9]

Cc1ccc(S(=O)(=O)N(C)C[C@H]2Oc3ccc(NC(=O)Nc4ccc(C(F)(F)F)cc4)cc3CC(=O)N([C@@H](C)CO)C[C@H]2C)cc1
inactive: [1] | [2] | [3] | [4] | [5] | [6] 15.5% [at 0.26 µM, hits give low values] | [7] | [8] | [9]

CN1c2ccc(C#Cc3cccnc3)cc2[C@@H]2[C@@H](CCN2C(=O)Cc2cccnc2)[C@@H]1CO
inactive: [1] | [2] | [3] | [4] | [5] | [6] 17.5% [at 16 µM, hits give low values] | [7] | [8] | [9]

C[C@@H]1CCCCO[C@H](CN(C)C(=O)Nc2ccc(C(F)(F)F)cc2)[C@H](C)CN([C@@H](C)CO)C(=O)c2cc(NS(=O)(=O)c3ccc(Cl)cc3)ccc2O1
inactive: [1] | [2] | [3] | [4] | [5] | [6] -7.31% | [7] | [8] | [9]

COc1cccc(-c2ccc3c(c2)[C@@H]2[C@@H](CCN2C(=O)NC2CCCCC2)[C@H](CO)N3C)c1
inactive: [1] | [2] | [3] | [4] | [5] | [6] -16.7% [at 2.1 µM, hits give low values] | [7] | [8] | [9]

Cc1ccc(S(=O)(=O)Nc2ccc3c(c2)CC(=O)N([C@H](C)CO)C[C@H](C)[C@@H](CN(C)Cc2ccc(Cl)c(Cl)c2)O3)cc1
inactive: [1] | [2] | [3] | [4] | [5] | [6] 29.2% [at 0.26 µM, hits give low values] | [7] | [8] | [9]

COc1cccc(S(=O)(=O)N(C)C[C@H]2OCc3ccccc3-c3c(n(C)c4ccccc34)C(=O)N([C@@H](C)CO)C[C@H]2C)c1
inactive: [1] | [2] | [3] | [4] | [5] | [6] -13.7% | [7] | [8] | [9]

Cc1ccc(S(=O)(=O)N(C)C[C@@H]2Oc3c(NC(=O)c4ccc(-c5nccs5)cc4)cccc3C(=O)N([C@@H](C)CO)C[C@@H]2C)cc1
inactive: [1] | [2] | [3] | [4] | [5] | [6] 61.7% [at 0.26 µM, hits give low values] | [7] | [8] | [9]

C[C@H](O)C#Cc1cnc2c(c1)C(=O)N([C@H](C)CO)C[C@H](C)[C@H](CN(C)Cc1ccc(-c3ccccc3)cc1)O2
inactive: [1] | [2] | [3] | [4] | [5] | [6] 9.01% [at 0.26 µM, hits give low values] | [7] | [8] | [9]

C[C@@H]1CN([C@@H](C)CO)S(=O)(=O)c2ccc(C#Cc3ccccc3F)cc2O[C@H]1CN(C)CC1CCOCC1
inactive: [1] | [2] | [3] | [4] | [5] | [6] -11.1% [at 8 µM, hits give low values] | [7] | [8] | [9]

C[C@H]1CCCCO[C@@H](CN(C)C)[C@@H](C)CN([C@@H](C)CO)C(=O)c2cc(NC(=O)Nc3ccc(C(F)(F)F)cc3)ccc2O1
inactive: [1] | [2] | [3] | [4] | [5] | [6] -16.2% [at 8 µM, hits give low values] | [7] | [8] | [9]
